SENP6 inh = inhibitors of human SENP6 protease; Q9GZR1; Recombinant SENP6 catalytic domain, aminoluciferin luminescence; inhibition, % at 10 µM; 1.8% of 330,000 active;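 active means inhibition above about 50% at the single tested dose, limit read from the data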
Target sequence (Q9GZR1 628-1112 limits assumed): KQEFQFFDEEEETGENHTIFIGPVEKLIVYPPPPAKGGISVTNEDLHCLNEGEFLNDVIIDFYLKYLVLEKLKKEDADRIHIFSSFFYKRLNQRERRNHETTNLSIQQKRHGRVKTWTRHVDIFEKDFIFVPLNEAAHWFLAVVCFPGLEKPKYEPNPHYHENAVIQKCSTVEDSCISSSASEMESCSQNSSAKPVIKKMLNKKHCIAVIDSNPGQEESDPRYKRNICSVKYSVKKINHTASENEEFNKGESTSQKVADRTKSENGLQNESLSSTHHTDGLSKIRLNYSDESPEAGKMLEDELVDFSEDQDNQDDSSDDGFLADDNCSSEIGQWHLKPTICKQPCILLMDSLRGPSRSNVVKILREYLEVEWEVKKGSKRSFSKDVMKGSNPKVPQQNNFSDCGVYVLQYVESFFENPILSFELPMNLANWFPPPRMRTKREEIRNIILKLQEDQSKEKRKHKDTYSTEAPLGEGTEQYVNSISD
SENP7 inh = inhibitors of human SENP7 protease. inhibition, % at 5 µM. AID 434973. recombinant SENP7, Z-RLRGG-aminoluciferin luminescence, 40 min. Q9BQF6. 1.5% of 330,000 active;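 active means inhibition above about 50% at the single test dose, limit read from the data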
Platelet DG rel = modulates dense granule release in human platelets. human platelet-rich plasma, SFLLRN dense granule ATP release, luminescence. inhibition, %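 (compounds screened at 7.5 µM in platelet-rich plasma)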. 0.22% of 300,000 active. AID 1663;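 active means mean replicate score, as percent of positive control, at or above 50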
SENP8 block-1 = blocks human SENP8 cleavage of Nedd8 substrate. AID 602440. Q96LD8. inhibition, % at 20 µM. 0.64% of 360,000 active. recombinant SENP8, Nedd8 substrate fluorescence; in the data active means inhibition mostly above about 40%, no sharp cut-off; inactive means mostly below about 27%
SENP8 block-2 = inhibitors of human SENP8 protease; AID 2540; 1.2% of 330,000 active; purified SENP8, Z-RLRGG-aminoluciferin cleavage, luminescence; Q96LD8; inhibition, % at 10 µM; in the data active means inhibition above about 50%
SENP8 confirm = human SENP8 inhibition, confirmed; shares compounds with SENP7 inh; Recombinant SENP8, Z-RLRGG-aminoluciferin luminescence, 60 min; inhibition, % at 12.5 µM; 40% of 6,200 active; AID 488912;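 active means mean inhibition across replicates above about 50%, limit read from the data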
SENP6 conf = human SENP6 inhibition, confirmed; shares compounds with SENP7 inh; recombinant SENP6, Z-RLRGG-aminoluciferin luminescence; inhibition, % at 12.5 µM; 58% of 6,200 active
SENP7 conf = confirmation of human SENP7 protease inhibitors. shares compounds with SENP7 inh. recombinant SENP7, Z-RLRGG-aminoluciferin luminescence, 40 min. inhibition, % at 12.5 µM. 69% of 6,200 active
Casp3 select = caspase-3 inhibition (SENP selectivity assay) | shares compounds with SENP7 inh | purified caspase-3, Z-DEVD-aminoluciferin luminescence, 60 min | inhibition, % at 12.5 µM | 60% of 6,200 active | AID 488918;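 active means mean inhibition above about 50%, limit read from the data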
Target sequence (P42574 28-227 limits assumed): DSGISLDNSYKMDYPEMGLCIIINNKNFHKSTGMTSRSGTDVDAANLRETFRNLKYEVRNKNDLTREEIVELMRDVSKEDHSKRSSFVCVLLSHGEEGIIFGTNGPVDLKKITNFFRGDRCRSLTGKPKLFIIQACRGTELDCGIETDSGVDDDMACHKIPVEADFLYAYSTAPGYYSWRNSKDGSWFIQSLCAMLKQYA
SENP luc ctr = interferes with luciferase luminescence in SENP counter-screen; shares compounds with SENP7 inh; Pre-incubated SENP8/Z-RLRGG-aminoluciferin, luciferase luminescence interference; inhibition, % at 12.5 µM; 39% of 6,200 active; AID 488919;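 active means mean inhibition above about 50% when retested at one dose, limit read from the data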
Of the large screens only hits and unclear results are named; the others gave an inactive call (follow-up assays come after a bar, where shown). The list is not random: actives were taken first. Their share in the collection is about 2.4%.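 How the source made its calls, unless noted: active means mean inhibition above about 50% in the one-dose retest (limit read from the data); inactive means the rest.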

CCOC(=O)c1ccc(OCC(=O)c2ccc(O)cc2O)cc1	SENP6 inh 55 | SENP8 confirm inactive | SENP6 conf inactive | SENP7 conf 64 | Casp3 select 66 | SENP luc ctr inactive
COc1cccc(NC(=O)COc2ccccc2C(N)=O)c1	SENP6 inh 64.7 | SENP8 confirm inactive | SENP6 conf inactive | SENP7 conf 70.8 | Casp3 select 74.8 | SENP luc ctr 52.2
Cc1cc(C)n(-c2nnc3c4ccccc4n(C)c3n2)n1	none
Cc1c(C)c2ccc(OCC(=O)Nc3ccccn3)cc2oc1=O	SENP6 inh 63.7, SENP7 inh 95.5 | SENP8 confirm inactive | SENP6 conf inactive | SENP7 conf inactive | Casp3 select inactive | SENP luc ctr inactive
O=C(O)Cn1c(-c2ccccc2)cc2ccccc21	none
Cc1ccc(-n2cc(C(=O)c3ccccc3O)cn2)cc1	SENP6 inh 91.4, SENP7 inh 97.0, SENP8 block-2 91.6 | SENP8 confirm inactive | SENP6 conf 96.7 | SENP7 conf 100.9 | Casp3 select 92.2 | SENP luc ctr inactive
COc1ccc2c(c1)C(=O)N(c1ccccc1)C(=O)C2	none
COc1ccc2[nH]c3c(NCCN4CCCCC4)ncnc3c2c1	none
Cc1cc(NC(=O)Nc2ccccc2F)ccc1Br	SENP6 inh 80.4, SENP7 inh 95.5, SENP8 block-2 87.7 | SENP8 confirm 76.2 | SENP6 conf 92.3 | SENP7 conf 101.7 | Casp3 select 86.5 | SENP luc ctr 64.4
O=C1CC(c2ccco2)CC2=C1C=Nc1ccccc1N2 (stereo not given)	none
CCN(CC(=O)Nc1c(F)cccc1F)C(=O)C1Cc2ccccc2CN1S(=O)(=O)CC (stereo not given)	none
COc1ccc(Cn2c(O)c(C=Nc3ccc(OC)cc3)c3ccccc3c2=O)cc1	SENP6 inh 58.5 | SENP8 confirm inactive | SENP6 conf inactive | SENP7 conf inactive | Casp3 select inactive | SENP luc ctr inactive
CCC(C)NC(=O)c1cc2cc3ccc(OC)cc3nc2s1 (stereo not given)	SENP7 inh 60.2 | SENP8 confirm inactive | SENP6 conf 60.9 | SENP7 conf 86.7 | Casp3 select 71.6 | SENP luc ctr inactive
COc1cc(CNc2ncn[nH]2)ccc1OCc1cccc(C)c1	none
COc1cccc(NC(=O)COC(=O)c2c(C)nn(-c3ccccc3)c2C)c1	SENP6 inh 75.9, SENP7 inh 73.5, SENP8 block-2 65.4 (no result: Platelet DG rel) | SENP8 confirm 70.8 | SENP6 conf 66.7 | SENP7 conf 90.4 | Casp3 select 69.7 | SENP luc ctr 74.7
Cc1cc(C)c(C)c(OCC(=O)O/N=C(\N)c2ccccn2)c1	none
COC1=C(Nc2ccc(C)cc2)C(=O)c2ccccc2C1=O	none
CC(O)(c1cccnc1)c1nc(-c2cc(F)cc(F)c2)cs1 (stereo not given)	none (no result: SENP6 inh, SENP7 inh, Platelet DG rel, SENP8 block-2)
CC(=O)N(Cc1ccccc1)C1CC(=O)N(Cc2ccccc2)C1=O (stereo not given)	none (no result: SENP6 inh, SENP7 inh, Platelet DG rel, SENP8 block-2)
CCOC(=O)C1CCN(c2ccc(Cl)nn2)CC1	none
COc1ccccc1-c1nc(-c2ccccn2)no1	SENP6 inh 96, SENP7 inh 99, SENP8 block-2 93 | SENP8 confirm inactive | SENP6 conf 99 | SENP7 conf 102 | Casp3 select 99 | SENP luc ctr 97
CCCCn1c(N)c(N(CC(C)C)C(=O)CCCn2c(=O)oc3ccccc32)c(=O)[nH]c1=O	none
Cn1c(Cc2ccccc2)nnc1SCC(=O)Nc1ccccc1	none
Cc1cccc(C(=O)Nc2sc(-c3ccccc3)cc2C(=O)O)c1	SENP6 inh 85, SENP8 block-2 65 | SENP8 confirm 78 | SENP6 conf 75 | SENP7 conf 72 | Casp3 select inactive | SENP luc ctr 84
CCCCNc1cc(NC(C)=O)cc2cc(OC)c(OC)cc12	SENP6 inh 50.5 | SENP8 confirm inactive | SENP6 conf 55.0 | SENP7 conf inactive | Casp3 select inactive | SENP luc ctr inactive
O=C(Nc1nc2c(F)cccc2s1)c1ccc([N+](=O)[O-])o1	SENP6 inh 71 | SENP8 confirm inactive | SENP6 conf inactive | SENP7 conf inactive | Casp3 select inactive | SENP luc ctr inactive
O=C(/C=C/c1ccccc1)Nc1cccc(C(=O)O)c1	SENP6 inh 99, SENP7 inh 100, SENP8 block-2 97 | SENP8 confirm inactive | SENP6 conf 99 | SENP7 conf 103 | Casp3 select 95 | SENP luc ctr 98
CCc1nc2ccc(Cc3ccc4nc(CC)[nH]c4c3)cc2[nH]1	none
O=C1CCOc2cc(OCc3ccccc3)ccc21	SENP6 inh 94.2, SENP7 inh 94.7, SENP8 block-2 88.4 | SENP8 confirm 93.5 | SENP6 conf 94.0 | SENP7 conf 100.9 | Casp3 select 93.5 | SENP luc ctr 92.8
CCOc1ccc(N/C=C/C(=O)c2ccc3ccccc3c2)c([N+](=O)[O-])c1	none
N/C(=N\OC(=O)C1CCCCC1)c1cccc(Br)c1	SENP6 inh 69 | SENP8 confirm inactive | SENP6 conf inactive | SENP7 conf 80 | Casp3 select 69 | SENP luc ctr 51
CC1(C(=O)NC2CCN(Cc3ccccc3)CC2)CCN1Cc1ccc2ccccc2c1 (stereo not given)	none (no result: SENP6 inh, SENP7 inh, Platelet DG rel, SENP8 block-2)
O=C(Oc1ccc(-c2cnc3ccccc3n2)cc1)c1cc([N+](=O)[O-])ccc1Cl	SENP7 inh 78 | SENP8 confirm inactive | SENP6 conf inactive | SENP7 conf inactive | Casp3 select inactive | SENP luc ctr inactive
COCC(=O)N(C)C[C@H]1N[C@@](C)(C(=O)OC)[C@H]2C(=O)N(C)C(=O)[C@@H]12	none (no result: Platelet DG rel)
CCC(=O)Nc1ccc(C(=O)CN2C(=O)NC3(CCCCCC3)C2=O)cc1	none (no result: Platelet DG rel)
Cc1ccc(/C=C/C(=O)c2ccccc2O)cc1	none
CCc1ncc(CO)n1Cc1cccc2ccccc12	none (no result: SENP6 inh, SENP7 inh, Platelet DG rel, SENP8 block-2)
CC(=O)Nc1ccc2nc(C3CC3)n(Cc3ccc(Cl)cc3)c(=O)c2c1	none
CCCCOC(=O)Nc1ccc(S(=O)(=O)Nc2nc(C)cc(C)n2)cc1	none
O=C(c1cc(-c2cccc(O)c2)on1)N1CCCCC1	SENP7 inh 67.5, SENP8 block-2 61.2 | SENP8 confirm inactive | SENP6 conf 67.2 | SENP7 conf 90.7 | Casp3 select 78.0 | SENP luc ctr 72.6
N/C(=N\OC(=O)c1ccc(Cl)c([N+](=O)[O-])c1)c1ccccn1	none
COc1cccc2oc3ccc(C#Cc4ccccn4)cc3c(=O)c12	SENP6 inh 100, SENP7 inh 100, Platelet DG rel 62, SENP8 block-2 94 | SENP8 confirm 73 | SENP6 conf 90 | SENP7 conf 100 | Casp3 select 91 | SENP luc ctr 75

From PubChem
